Laboratory results taken from PubChem BioAssay (NCI).
This is part of a sample that, as a whole, favours compounds with a hit. Of some 79,000 tested, about 15% had one in any assay. Values without a mark were called inactive. Active and inactive are the calls of the source. Cut-off read from the data, not from the text of the source: active = growth inhibition above about 70%; inactive = the rest.

Tests used:
[1] = NCI Yeast Anticancer Drug Screen. Data for the rad50 strain (AID 155);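 note: 0% = growth of vehicle-only cultures of the same strain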; settings: S. cerevisiae rad50 strain growth inhibition; at 50.0 µM; active compounds read high
How it was run: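 Growth of the mutant yeast was measured after compound exposure and referenced to vehicle-treated cultures.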

[2] = NCI Yeast Anticancer Drug Screen. Data for the mec2-1 strain (AID 157); settings: S. cerevisiae mec2-1 strain, at 50.0 µM, active compounds read high
How it was run: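 Mutant yeast (mec2-1) grown with compound; growth inhibition relative to vehicle control reported.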

[3] = NCI Yeast Anticancer Drug Screen. Data for the sgs1 mgt1 strain (AID 161);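 note: 0% = growth of cultures given vehicle only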; settings: S. cerevisiae sgs1 mgt1 strain, at 50.0 µM, active compounds read high
How it was run: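 Yeast cells carrying a defined DNA-repair defect were exposed to test compounds. Growth inhibition was measured relative to vehicle-treated controls.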

[4] = NCI Yeast Anticancer Drug Screen. Data for the cln2 rad14 strain (AID 165);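 note: 0% = growth equal to vehicle treated cultures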; settings: S. cerevisiae cln2 rad14 strain, at 50.0 µM, active compounds read high
How it was run: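 Readout is yeast growth inhibition versus vehicle-treated controls, using a strain with cln2 and rad14 alterations exposed to compound.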

[5] = NCI Yeast Anticancer Drug Screen. Data for the bub3 strain (AID 167); settings: S. cerevisiae bub3 mutant strain, at 50.0 µM, active compounds read high
How it was run: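 Whole-cell yeast assay. The mutant strain was incubated with compounds, and growth inhibition was determined by comparison with vehicle-treated cells.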

[6] = NCI Yeast Anticancer Drug Screen. Data for the mlh1 rad18 strain (AID 175); settings: S. cerevisiae mlh1 rad18 strain growth inhibition; at 50.0 µM; active compounds read high
How it was run: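 Genetically defined yeast (DNA repair-deficient) exposed to compounds; growth inhibition determined relative to vehicle.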

Row | SMILES | growth inhibition [1] | growth inhibition [2] | growth inhibition [3] | growth inhibition [4] [%] | growth inhibition [5] [%] | growth inhibition [6]
1 | COC(=O)C1(c2ccccc2)Cc2ccccc2-c2ccccc21 (centres undefined) | -24.1% | -9.5% | -10.2% | -16.3 | 26.1 | -17%
2 | COc1ccc(Br)cc1/C=N\NC(=O)c1ccccc1N(C)C | -24.2% | -11.6% | -10.8% | 6.6 | -3.05 | -4.25%
3 | C(=C/c1ccccc1)/C=N/N1CCN(/N=C/C=C/c2ccccc2)CC1 | -1.4% | 20.6% | 14.8% | -7.1 | 18.5 | -7.05%
4 | COc1ccc(/C=C2\N=C(c3ccccc3)OC2=O)c(OC)c1C | -6.1% | -4.9% | -1.65% | -60.4 | 1.9 | -9.95%
5 | O=C(OCc1ccccc1CN1CCCC1)c1ccc(Br)cc1 | 11% | -6.05% | -9.9% | -16.9 | 20.1 | -17.9%
6 | O=C1c2ccccc2C(=O)N1CCn1[nH]c(=O)c2ccccc2c1=O | -3.25% | -10.4% | -6.55% | 8.9 | -3.6 | 14.1%
7 | CCN(CC)CCOC(=O)Nc1c(Cl)cccc1Cl | -3.75% | -16.7% | 8.6% | 9.4 | 9.25 | 6.05%
8 | N=[N+]=CC(=O)OCC(N)C(=O)O (centres undefined) | 78.7% (active) | 82.2% (active) | 80.2% (active) | 54.6 | 13.2 | 73.9% (active)
9 | Cc1ccccc1N(C)S(=O)(=O)c1ccccc1[N+](=O)[O-] | -12% | -41.5% | 8.45% | -5.6 | 20.2 | -10.2%
10 | CCCC(C)OC(=O)Nc1cccc(O)c1 (centres undefined) | -2.3% | -10.9% | -5.3% | -10.9 | -21.5 | -5.05%
11 | CCCCCCCCCCCCCC(=O)OCC(=O)c1ccc(-c2ccccc2)cc1 | 23.1% | 4.2% | 32.5% | 29.9 | 11.4 | 27.8%
12 | O=S1c2ccccc2S(=O)c2ccccc21 (centres undefined) | -0.2% | -6.25% | 1.4% | -0.55 | 0.95 | 1.15%
13 | Cc1cc2c(cc1C)NC1=C(N2)OC(c2ccc(C3OC4=C(Nc5cc(C)c(C)cc5N4)C3=O)cc2)C1=O (centres undefined) | 32.2% | 14.8% | 9.95% | 16.5 | 0.75 | 29.6%
14 | COc1ccc(N(CN2C(=O)CCC2=O)CS(=O)(=O)c2ccc(Cl)cc2)cc1 | 16.6% | 0.2% | 11.5% | 14.9 | -3.75 | -16.4%
15 | N#CCCOC(=O)Nc1cccc(Cl)c1 | 41.7% | 15.4% | 27.3% | 7.3 | -7.2 | 33.6%
16 | CC(C)(C)N=C(N)NC#N | 9.6% | 9.25% | -9.85% | 17.1 | -4.5 | -33.3%
17 | CCC(C)NC(=O)Nc1ccccc1 (centres undefined) | 13.3% | 8.95% | -0.65% | 3.9 | -2.45 | 6.35%
18 | CN1COc2c(ccc3c4c(ccc23)CN(C)CO4)C1 | 3.15% | 17.9% | 16.6% | -47 | 1.75 | 35.4%
19 | COC(=O)N1CC2CC=CC(C2)c2ccccc21 (centres undefined) | -13.9% | -37.5% | -1.35% | 5.15 | 16.1 | -9.4%
